Experimental data published in PubChem BioAssay (NCATS).
Unmarked numbers belong to inactive results. Results filed as inconclusive are left out. Entries that show only a call come without a potency. Calls of active or inactive are those of the source. Unless noted, the call rests on the fitted dose curve; in most records, active means well fitted curve in the direction sought with a large enough effect; inconclusive means small, poorly fitted or top-dose-only effect, or another doubt; inactive means no such curve, though single readings can be large; an effect the other way counts as inactive or inconclusive.

Columns and labels:
[1] = AP1 Signaling Pathway (AID 357; active means well fitted curve in either direction with a large enough effect, not every such curve was filed as active;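 further: ME-180 reporter cells stimulated with EGF at its EC50 level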); details: ME-180 AP-1-bla reporter, EGF-induced, beta-lactamase ratio, 5 h; at 17.2 µM (top of the series) unless noted
How it was run: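 AP-1-bla ME-180 cells, Opti-MEM + 0.5% dialyzed FBS, plated overnight 37 °C. Cpd titration + EC50 EGF, 5 h 37 °C. CCF4 2.5 h RT; ex 405, em 460/530 ratio → %activity, AC50.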

[2] = target: Cytochrome P450 1A2 (Homo sapiens) (UniProt P05177); test: p450-cyp1a2 (AID 410; calls by dose curve; further: potency means the concentration at half of the fitted maximal effect)
Chain of Cytochrome P450 1A2 (Homo sapiens) (P05177 whole entry, looked up): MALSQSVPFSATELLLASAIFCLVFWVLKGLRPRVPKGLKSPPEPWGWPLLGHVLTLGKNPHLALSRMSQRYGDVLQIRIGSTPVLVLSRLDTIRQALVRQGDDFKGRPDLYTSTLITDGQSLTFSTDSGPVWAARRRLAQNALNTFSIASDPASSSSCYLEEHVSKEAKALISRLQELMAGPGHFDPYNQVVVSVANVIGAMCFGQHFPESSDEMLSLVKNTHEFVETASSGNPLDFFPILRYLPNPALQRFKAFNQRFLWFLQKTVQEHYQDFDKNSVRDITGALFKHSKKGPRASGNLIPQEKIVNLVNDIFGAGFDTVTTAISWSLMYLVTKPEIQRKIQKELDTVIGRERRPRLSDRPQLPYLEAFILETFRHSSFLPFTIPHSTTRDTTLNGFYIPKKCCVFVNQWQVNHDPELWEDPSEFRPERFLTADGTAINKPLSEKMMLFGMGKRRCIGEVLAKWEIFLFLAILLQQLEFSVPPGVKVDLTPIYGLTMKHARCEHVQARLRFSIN
How it was run: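 20nM CYP1A2 with 100uM Luciferin-ME (at Km) in 100mM KPO4; compound preincubated 10 min, NADPH regeneration added, 60 min at room temperature. Luciferin quantified by luminescence after detection reagent; normalized to 57 uM furafylline.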

[3] = Stat Signaling Pathway (AID 446; active means well fitted curve in either direction with a large enough effect, not every such curve was filed as active;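 further: ME-180 cervical cancer cells given 40 pM IL-6 alongside compound; SIE-controlled beta-lactamase reporter measured as 460/530 nm FRET emission ratio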); details: ME-180 SIE beta-lactamase reporter, IL-6 stimulated, 5 h; at 17.2 µM (top of the series) unless noted
How it was run: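 Reporter line: ME-180 cervical carcinoma, SIE-beta-lactamase. Treatment: compound with 40 pM IL-6, 5 hrs, 37 C, in low-serum OPTI-MEM with 10 mM HEPES pH 7.3. Detection: 460/530 nm fluorescence.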

[4] = target: Glucocorticoid receptor (Homo sapiens) (UniProt P04150); test: GR-GFP Redistribution (AID 450;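 active means compounds whose dose series gives a full or clear partial fitted curve of increased nuclear translocation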; further: potency means the concentration at half of the fitted maximal effect)
Chain of Glucocorticoid receptor (Homo sapiens) (P04150 whole entry, looked up, the tested form may be a part): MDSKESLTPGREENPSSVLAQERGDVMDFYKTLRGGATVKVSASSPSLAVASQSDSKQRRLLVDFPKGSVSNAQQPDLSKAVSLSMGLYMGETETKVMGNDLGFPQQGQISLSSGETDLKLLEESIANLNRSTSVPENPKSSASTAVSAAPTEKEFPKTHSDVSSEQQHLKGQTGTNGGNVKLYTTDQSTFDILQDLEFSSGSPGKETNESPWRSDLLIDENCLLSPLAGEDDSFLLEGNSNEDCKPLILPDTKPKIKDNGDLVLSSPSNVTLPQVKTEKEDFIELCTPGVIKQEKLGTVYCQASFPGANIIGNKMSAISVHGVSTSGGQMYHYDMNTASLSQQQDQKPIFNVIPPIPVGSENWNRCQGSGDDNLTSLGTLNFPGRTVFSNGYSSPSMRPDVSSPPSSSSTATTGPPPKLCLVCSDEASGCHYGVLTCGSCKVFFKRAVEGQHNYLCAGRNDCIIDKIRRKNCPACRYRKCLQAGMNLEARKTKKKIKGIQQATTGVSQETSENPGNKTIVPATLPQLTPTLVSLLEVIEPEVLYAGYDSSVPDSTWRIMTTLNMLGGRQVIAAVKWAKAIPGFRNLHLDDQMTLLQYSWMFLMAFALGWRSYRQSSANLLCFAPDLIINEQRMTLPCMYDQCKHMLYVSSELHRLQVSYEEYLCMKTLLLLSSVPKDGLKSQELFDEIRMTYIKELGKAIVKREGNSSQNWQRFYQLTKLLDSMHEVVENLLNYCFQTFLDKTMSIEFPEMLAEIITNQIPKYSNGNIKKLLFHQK

[5] = target: Glucocorticoid receptor (Homo sapiens) (UniProt P04150); test: GR-EFC Redistribution (AID 451; calls by dose curve; further: potency means the concentration at half of the fitted maximal effect); details: CHO-K1 GR-EFC translocation, beta-gal luminescence, 2 h
How it was run: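 CHO-K1 cells stably expressing nuclear-localized β-gal enzyme acceptor and GR fused C-terminally to the enzyme donor fragment; ligand-driven nuclear translocation restores β-gal by complementation. Compounds titrated up to 46 uM final, 2 h at 37 °C; luminescence read.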

[6] = target: Mitogen-activated protein kinase 10 (Mus musculus) (UniProt Q61831); test: JNK3 AlphaScreen Assay (AID 530; active means well fitted curve in either direction with a large enough effect, not every such curve was filed as active;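 further: kinase came from lysate of stimulated human HepG2 cells; signal reports phosphorylation of biotinylated GST-cJun 1-79 at Ser73 with 10 µM ATP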)
How it was run: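 Inhibitors reduce antibody binding to phosphorylated biotin-cJun, lowering AlphaScreen luminescence. Lysates from HepG2 cells pre-activated by IL-1beta plus TNF-alpha supplied JNK3; compounds were titrated.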

[7] = target: 3',5'-cyclic-AMP phosphodiesterase 4B (Homo sapiens) (UniProt Q07343); test: qHTS Assay for Inhibitors of PDE-IV (AID 607; active means well fitted activation curve with a large enough effect in the main read-out, with a control signal flat, not every such curve was filed as active)
Chain of 3',5'-cyclic-AMP phosphodiesterase 4B (Homo sapiens) (Q07343 whole entry, looked up): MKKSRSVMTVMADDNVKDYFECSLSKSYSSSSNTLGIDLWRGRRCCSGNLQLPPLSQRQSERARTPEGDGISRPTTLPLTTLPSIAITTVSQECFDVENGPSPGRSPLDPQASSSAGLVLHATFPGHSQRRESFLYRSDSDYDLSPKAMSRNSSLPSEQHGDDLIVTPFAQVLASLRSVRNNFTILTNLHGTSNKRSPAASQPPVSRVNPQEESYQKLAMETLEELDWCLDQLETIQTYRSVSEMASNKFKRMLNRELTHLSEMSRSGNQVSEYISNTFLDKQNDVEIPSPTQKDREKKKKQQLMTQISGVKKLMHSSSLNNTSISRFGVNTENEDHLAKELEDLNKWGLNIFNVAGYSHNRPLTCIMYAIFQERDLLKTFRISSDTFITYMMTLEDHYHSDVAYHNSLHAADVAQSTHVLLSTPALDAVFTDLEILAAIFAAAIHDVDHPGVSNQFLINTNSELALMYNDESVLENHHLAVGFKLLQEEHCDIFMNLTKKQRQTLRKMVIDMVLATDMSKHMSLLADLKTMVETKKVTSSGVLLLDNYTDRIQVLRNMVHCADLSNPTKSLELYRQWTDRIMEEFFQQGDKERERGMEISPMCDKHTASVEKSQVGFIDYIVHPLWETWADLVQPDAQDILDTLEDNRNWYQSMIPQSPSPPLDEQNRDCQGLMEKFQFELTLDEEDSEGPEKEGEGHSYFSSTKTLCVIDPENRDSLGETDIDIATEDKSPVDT
How it was run: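 Cell-based read-out of cAMP via a modified cyclic nucleotide-gated channel and membrane potential dye (535/590 nm) in HEK293 cells expressing PDE4 endogenously. Compounds tested up to 22.9 uM final; 100 uM RO 20-1724 reference.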

[8] = target: Guanine nucleotide-binding protein G(i) subunit alpha-1 (Homo sapiens) (UniProt P63096); test: qHTS Assay for Inhibitors of RGS12 GoLoco Motif Activity (Green Fluorophore) (AID 879);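 further: negative values mean loss of peptide binding seen as reduced polarization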
Chain of Guanine nucleotide-binding protein G(i) subunit alpha-1 (Homo sapiens) (P63096 whole entry, looked up): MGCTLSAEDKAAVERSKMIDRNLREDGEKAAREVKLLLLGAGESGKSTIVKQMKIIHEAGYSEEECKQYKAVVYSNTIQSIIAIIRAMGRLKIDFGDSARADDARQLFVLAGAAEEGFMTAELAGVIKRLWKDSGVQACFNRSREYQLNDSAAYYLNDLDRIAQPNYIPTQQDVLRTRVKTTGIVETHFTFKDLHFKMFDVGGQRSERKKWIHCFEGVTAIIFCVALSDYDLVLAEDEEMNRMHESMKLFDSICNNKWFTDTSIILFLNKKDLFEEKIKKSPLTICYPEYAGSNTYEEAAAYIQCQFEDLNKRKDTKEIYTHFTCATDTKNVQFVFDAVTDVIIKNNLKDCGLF
How it was run: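 Fluorescence polarization assay: 50 nM Gαi1 with 10 nM FITC-labeled RGS12 GoLoco peptide in 10 mM Tris pH 7.5, 150 mM NaCl, 0.1 mM GDP, 0.05% NP40, 10 min at room temperature with compound.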

[9] = qHTS Assay for Identification of Small Molecule Agonists for Thrombopoietin (TPO) Signaling Pathway (AID 917)
How it was run: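 We measured Glycoprotein IIb promoter–luciferase output in IL-3-starved Ba/F3 murine cells expressing the human TPO receptor after 24 hrs at 37 C with compounds and 26 pM TPO.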

[10] = target: Muscarinic acetylcholine receptor M1 (Rattus norvegicus) (UniProt P08482); test: qHTS Assay for Antagonists of Acetylcholine Muscarinic M1 Receptor: Measurement of IP-One Response (AID 944); further: nearly all actives have a fitted effect of over 75% in size; further: potency means the concentration at half of the fitted maximal effect
Chain of Muscarinic acetylcholine receptor M1 (Rattus norvegicus) (P08482 whole entry, looked up): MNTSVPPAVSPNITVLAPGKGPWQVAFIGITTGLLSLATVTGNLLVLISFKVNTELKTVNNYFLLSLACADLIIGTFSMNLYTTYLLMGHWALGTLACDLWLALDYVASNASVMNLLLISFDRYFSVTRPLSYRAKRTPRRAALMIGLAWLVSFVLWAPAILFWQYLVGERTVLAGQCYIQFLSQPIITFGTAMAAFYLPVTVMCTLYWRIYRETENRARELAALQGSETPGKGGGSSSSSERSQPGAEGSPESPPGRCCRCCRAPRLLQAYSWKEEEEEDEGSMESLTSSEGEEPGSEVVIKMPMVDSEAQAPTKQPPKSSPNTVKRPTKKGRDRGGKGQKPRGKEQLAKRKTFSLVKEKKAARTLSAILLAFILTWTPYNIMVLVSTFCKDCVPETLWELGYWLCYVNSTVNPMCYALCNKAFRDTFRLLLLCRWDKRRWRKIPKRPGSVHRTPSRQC
How it was run: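 CHO cells stably expressing rat M1, pretreated 10 min with compound, then stimulated 30 min with carbachol at EC80 (200 nM) in LiCl-containing buffer pH 7.4; IP1 accumulation read by HTRF competition (665/620 nm).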

[11] = target: Pyruvate kinase (Leishmania mexicana) (UniProt Q27686); test: qHTS Validation Assay for Inhibitors of Leishmania Mexicana Pyruvate Kinase (AID 945)
Chain of Pyruvate kinase (Leishmania mexicana) (Q27686 2-499 E452W): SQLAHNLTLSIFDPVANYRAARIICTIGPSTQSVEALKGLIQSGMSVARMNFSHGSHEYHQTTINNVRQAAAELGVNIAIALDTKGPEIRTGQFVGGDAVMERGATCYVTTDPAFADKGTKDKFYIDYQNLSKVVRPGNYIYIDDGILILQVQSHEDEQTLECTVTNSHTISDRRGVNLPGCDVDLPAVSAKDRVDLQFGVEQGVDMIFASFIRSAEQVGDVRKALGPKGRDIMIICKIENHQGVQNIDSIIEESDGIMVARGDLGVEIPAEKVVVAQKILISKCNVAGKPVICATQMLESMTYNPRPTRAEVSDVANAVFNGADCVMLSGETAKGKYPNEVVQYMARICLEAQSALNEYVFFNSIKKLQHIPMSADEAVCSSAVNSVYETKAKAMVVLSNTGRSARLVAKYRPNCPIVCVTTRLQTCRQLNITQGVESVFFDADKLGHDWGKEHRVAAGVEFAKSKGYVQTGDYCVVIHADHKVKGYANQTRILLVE
How it was run: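 Compounds are tested as eight-point concentration series. Reactions contain 0.2 nM LmPYK E451W, 0.5 mM PEP, 0.1 mM ADP, 7 mM MgCl2 and 50 mM KCl at pH 7.2, run 1 h at room temperature, then read by PKLight luminescence.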

[12] = target: Pyruvate kinase PKM (Homo sapiens) (UniProt P14618); test: qHTS Assay for Activators of Human Muscle Pyruvate Kinase (AID 954; active means well fitted curve in the direction sought with a large enough effect, not every such curve was filed as active)
Chain of Pyruvate kinase PKM (Homo sapiens) (P14618 whole entry, looked up): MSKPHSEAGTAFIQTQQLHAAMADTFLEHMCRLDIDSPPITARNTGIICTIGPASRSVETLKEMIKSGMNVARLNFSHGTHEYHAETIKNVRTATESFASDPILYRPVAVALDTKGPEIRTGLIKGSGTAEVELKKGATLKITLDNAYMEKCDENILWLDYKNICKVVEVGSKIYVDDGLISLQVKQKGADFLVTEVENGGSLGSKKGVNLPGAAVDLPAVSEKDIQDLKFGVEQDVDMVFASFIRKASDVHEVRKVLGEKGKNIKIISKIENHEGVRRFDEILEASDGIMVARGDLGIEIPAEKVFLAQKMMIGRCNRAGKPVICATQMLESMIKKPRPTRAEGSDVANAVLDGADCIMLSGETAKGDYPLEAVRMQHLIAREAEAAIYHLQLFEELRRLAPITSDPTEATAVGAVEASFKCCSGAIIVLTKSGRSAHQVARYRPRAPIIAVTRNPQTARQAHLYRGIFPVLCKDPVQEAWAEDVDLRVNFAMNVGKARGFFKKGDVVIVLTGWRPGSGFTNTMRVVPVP
How it was run: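 Human PKM2 activity is measured as ATP generation, detected by luciferase-coupled luminescence. The enzyme (0.1 nM) acts on 0.5 mM PEP and 0.1 mM ADP for 1 h at ambient temperature; data are normalized to uninhibited and full-inhibition wells.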

[13] = target: Alpha-galactosidase A (Homo sapiens) (UniProt P06280); test: Counterscreen for Glucocerebrosidase Inhibitors: qHTS Assay for Human alpha-Galactosidase at pH 4.5 (AID 992)
Chain of Alpha-galactosidase A (Homo sapiens) (P06280 whole entry, looked up): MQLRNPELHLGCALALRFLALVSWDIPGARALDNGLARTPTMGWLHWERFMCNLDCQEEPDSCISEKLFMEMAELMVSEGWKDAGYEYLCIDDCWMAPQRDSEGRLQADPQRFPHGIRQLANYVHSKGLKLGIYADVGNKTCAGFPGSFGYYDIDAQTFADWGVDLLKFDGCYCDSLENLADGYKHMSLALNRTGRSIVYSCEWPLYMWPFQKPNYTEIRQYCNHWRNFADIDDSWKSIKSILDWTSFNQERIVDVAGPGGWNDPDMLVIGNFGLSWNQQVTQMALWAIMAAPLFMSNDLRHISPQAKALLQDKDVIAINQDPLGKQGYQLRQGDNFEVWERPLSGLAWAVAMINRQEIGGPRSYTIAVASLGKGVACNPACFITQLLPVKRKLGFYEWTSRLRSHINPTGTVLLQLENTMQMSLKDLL
How it was run: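 Quantitative HTS: compounds tested from 0.7 nM up to 77 uM against 2 nM enzyme with 80 uM 4-MU alpha-D-galactopyranoside. The 20 min room-temperature reaction is stopped with 1M NaOH/1M glycine, pH 10.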

[14] = target: alpha-glucosidase (Oryza sativa, rice) (UniProt Q653V4); test: Counterscreen for Glucocerebrosidase Inhibitors: qHTS Assay for Rice alpha-Glucosidase at pH 5.0 (AID 997)
How it was run: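 Rice alpha-glucosidase (4 nM final) with 400 uM 4-methylumbelliferyl-alpha-D-glucopyranoside in citrate buffer pH 5.0, 20 min at room temperature, stopped at pH 10; fluorescence 365/440 nm, compounds 0.7 nM–77 uM, AC50 from Hill fits.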

[15] = NFAT Signaling Pathway (AID 444; active means well fitted curve in either direction with a large enough effect, not every such curve was filed as active;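 further: carbachol stimulus at about its EC50 of 1 µM final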); details: Jurkat NFAT-bla M1, carbachol, beta-lactamase ratio, 5 h; at 17.2 µM (top of the series) unless noted
How it was run: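 Jurkat cells carrying an NFAT-driven β-lactamase reporter and co-transfected muscarinic M1 receptor were treated with compound plus carbachol (1 uM final, an EC50 level) for 5 h at 37 °C. CCF4 loading followed for 1 h at RT; 460/530 nm ratio gave %activity.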

[16] = target: Cytochrome P450 3A4 (Homo sapiens) (UniProt P08684); test: qHTS Assay for Inhibitors and Substrates of Cytochrome P450 3A4 (AID 884); further: nearly all actives have a fitted effect of over 50% in size
Chain of Cytochrome P450 3A4 (Homo sapiens) (P08684 whole entry, looked up): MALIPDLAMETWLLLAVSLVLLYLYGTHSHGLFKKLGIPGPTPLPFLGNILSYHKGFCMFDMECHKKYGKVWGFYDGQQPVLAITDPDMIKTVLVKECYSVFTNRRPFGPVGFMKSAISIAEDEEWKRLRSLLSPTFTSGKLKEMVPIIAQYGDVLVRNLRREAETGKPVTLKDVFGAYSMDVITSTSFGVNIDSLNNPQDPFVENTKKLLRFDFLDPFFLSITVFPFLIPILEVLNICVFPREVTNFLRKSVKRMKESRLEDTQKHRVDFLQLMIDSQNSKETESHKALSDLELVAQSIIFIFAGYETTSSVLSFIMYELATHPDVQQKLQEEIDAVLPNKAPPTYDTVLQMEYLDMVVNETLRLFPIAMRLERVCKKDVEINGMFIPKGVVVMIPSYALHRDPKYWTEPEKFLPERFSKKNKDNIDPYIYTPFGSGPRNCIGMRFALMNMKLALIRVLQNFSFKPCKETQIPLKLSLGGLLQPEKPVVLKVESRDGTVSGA
How it was run: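 20 nM human CYP3A4 with 25 uM Luciferin-PPXE (at KM) in 200 mM KPO4, preincubated 10 min with compound; NADPH regeneration started a 60 min RT reaction. Luciferin detected by luminescence, normalized to 57 uM ketoconazole as full inhibition.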

[17] = qHTS Assay for Identification of Small Molecule Antagonists for NFkB Signaling Pathway (AID 895; active means well fitted inhibition curve with a large enough effect in the signal ratio, with a control signal flat, not every such curve was filed as active; the % refers to the signal ratio)
How it was run: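 NFkB-bla ME-180 cervical carcinoma cells with beta-lactamase reporter under NFkB response element; compounds added, then TNF alpha at 10 pM final (EC50), 5 h at 37 C. LiveBLAzer substrate 2 h, room temperature; emission 460/530 nm at 405 nm excitation.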

[18] = target: Muscarinic acetylcholine receptor M1 (Rattus norvegicus) (UniProt P08482); test: qHTS Assay for Antagonists of Acetylcholine Muscarinic M1 Receptor: Kinetic Measurement of Intracellular Calcium Response (AID 943); further: potency means the concentration at half of the fitted maximal effect; nearly all actives have a fitted effect of over 75% in size
How it was run: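 CHO cells expressing rat M1 receptor, Fluo-4 loaded, preincubated 10 min with compound, then stimulated with EC80 carbachol (100 nM final). Kinetic calcium fluorescence over 4 min; response taken as peak over basal signal.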

Compound	activity change, negative = inhibition [1]	Potency [2]	activity, negative = inhibition [3]	Potency [4] [µM]	Potency [5] [µM]	Potency [6]	Potency [7]	outcome [8]	Potency [9]	Potency [10]	Potency [11]	outcome [12]	outcome [13]	outcome [14]	activity change, negative = inhibition [15] [%]	Potency [16]	Potency [17]	Potency [18]
CCCCCCCCCCCCCCCCCCNC(=O)OC[C@@H](COP(=O)([O-])OCC[n+]1ccsc1)OC	1.14% [at 38 µM]	inactive	-15% [at 38 µM]	> 46	> 46	inactive	inactive	inactive	inactive	inactive	inactive	inactive	inactive	inactive	–	–	–	–
COc1ccccc1C(=O)N1CCCC1(C#N)c1ccccc1 (stereo unspecified)	-10.1%	–	-2.09%	–	–	–	–	–	–	–	–	–	–	–	-0.126	–	–	–
C/C=C1\C(=O)C[C@@H]2[C@@H]3CCC4=CC(=O)CC[C@@]4(C)[C@H]3CC[C@@]12C	13.9% [at 38 µM]	inactive	7.49% [at 38 µM]	–	–	–	inactive	inactive	–	inactive	inactive	inactive	inactive	inactive	–	inactive	inactive	–
O[Si@](CCCN1CCCCC1)(c1ccc(F)cc1)C1CCCCC1	11.3% [at 38 µM]	inactive	1.42% [at 38 µM]	> 46	> 46	inactive	inactive	inactive	–	1.41 µM (active)	inactive	inactive	inactive	inactive	–	–	inactive	0.178 µM (active)
COc1cc2nc(N3CC=[N+](C(=O)c4ccco4)CC3)nc(N)c2cc1OC	-19.6% [at 38 µM]	12.6 µM (active)	–	> 46	> 46	inactive	inactive	inactive	–	–	inactive	inactive	inactive	inactive	–	inactive	–	–
